The source of these data is PubChem BioAssay AID686979 (National Center for Advancing Translational Sciences (NCATS), 2013).

The campaign covered roughly 420,000 compounds. About 50,000 (12%) were called active. Entries that show only a call come without a potency. Inconclusive results (about 26%) are left out. Calls come from the whole dose curve; as a rule, active = well fitted inhibition curve with a large enough effect; inconclusive = small, poorly fitted or top-dose-only effect; inactive = flat fitted curve, though single readings scatter. This excerpt belongs to a sample that is enriched for actives.
Potency is the fitted concentration of half-maximal effect.

The nature of the test: qHTS for Inhibitors of human tyrosyl-DNA phosphodiesterase 1 (TDP1): qHTS in cells in presence of CPT. Note: nearly all actives have a fitted effect of over 55% in size. The conditions noted are these: chicken DT40 Tdp1-/-;hTDP1 cells + 20 nM CPT, ATP luminescence, 48 h; series mostly up to 46.2 µM. Summed up: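 Cell growth measured by CellTiter-Glo luminescence after a minimum 48 h, 37 C compound exposure with 20 nM CPT in Tdp1-knockout DT40 cells stably expressing hTDP1, seeded 400/well; qHTS titration format.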
Background: Quantitative high-throughput screening tests each substance at several concentrations.
Take `Cc1cc(C)n2nc(C(=O)OCC(=O)N(CCC#N)c3ccc(F)cc3)nc2n1`: the Potency result is “inactive”.

Take `O=C(c1cn(-c2ccccc2)nc1-c1cccnc1)N1CCCCC1`: the Potency result is “inactive”.

`CCOC(=O)c1cc(C#N)c(N2CCCCC2)nc1-c1ccccc1`: the Potency entry is “inactive”.

Consider `Clc1cc(NC2CCCCC2)ncn1`, for which the Potency result was “inactive”.

As for `CCOc1ccc(NC(=O)CC(Cc2ccc(Cl)cc2)C(=O)O)cc1` (configuration not stated), the Potency entry is “inactive”.

On to `CCOc1ccc(NC(=O)CCC(=O)N/N=C/c2ccc([N+](=O)[O-])s2)cc1`, for which the Potency was 10.3 µM (active).

As for `CC(=O)NCCc1nc2cc(NC(=O)c3ccccc3)ccc2n1C`, the Potency entry was “inactive”.

As to `C/C(Cn1nnc2ccccc21)=N\OC(=O)c1cc(F)c(F)cc1Cl`, the Potency entry was “inactive”.

As for `CCOC(=O)N1CCN(C(=O)c2cn(C)c3ccc(S(=O)(=O)N(CC)CC)cc3c2=O)CC1`, the Potency result is “inactive”.

As for `COc1ccccc1CNc1cc(-c2ccccc2CN(C)C)ncn1`, the Potency result is “inactive”.

For `Cc1ccc(C)c(NC(=S)NNC(=S)Nc2ccc(C(C)C)cc2)c1`, the Potency entry is “inactive”.

Turning to `Clc1ccc2nc(-c3ccccc3)nc(C(Cl)Cl)c2c1`, the Potency is 0.164 µM (active).

`CCOC(=O)C1=CC[C@@H](c2ccccc2)N(S(=O)(=O)c2ccc(C)cc2)[C@H]1c1cccc(OC)c1`: the Potency is 23.1 µM (active).

`O=C(COC(=O)c1ccccn1)Nc1cccc2ccccc12`: the Potency entry is “inactive”.

Turning to `C=CCC1(C(=O)N(C)Cc2ccccc2)CCN(C(=O)OC(C)(C)C)CC1`, the Potency is 14.6 µM (active).

With `CCCCCc1c(-c2cccc(Br)c2)ncn1CCc1ccccc1OC`, the Potency is 11.6 µM (active).

Take `CCCCn1c(N)c(N(CCOC)C(=O)COc2c(C)cccc2C)c(=O)[nH]c1=O`: the Potency entry was “inactive”.

As for `CCOC(=O)Cc1csc(NC(=O)CSc2nc(C)cc(=O)[nH]2)n1`, the Potency is 23.1 µM (active).

As to `CCCCCCCNC(=O)C1(CC2CC(c3cccc(Br)c3)=NO2)CCN(C(=O)c2cc(OCC)c(OCC)c(OCC)c2)CC1` (configuration not stated), the Potency is 23.1 µM (active).

With `CC(C)C[C@H]1CNC(=O)C(=O)N1C[C@@H]1CCCN1C[C@H](Cc1ccccc1)N1C[C@H](CC(C)C)N(CC2CCCCCC2)C(=O)C1=O`, the Potency entry was “inactive”.

Consider `O=c1c2c3c(sc2n(CCN2CCCC2)c(=O)n1Cc1ccccc1)CCCCC3`, for which the Potency was 13 µM (active).

For `COC(=O)Cc1[nH]n(-c2nc3ccccc3s2)c(=O)c1C(C)=Nc1ccc(OC)cc1`, the Potency was 5.17 µM (active).

As to `O=C1COc2ccc(S(=O)(=O)Nc3ccc(OC(F)(F)F)cc3)cc2N1`, the Potency result is “inactive”.

`COc1ccc(OCc2ccc(-c3nc(C#N)c(N4CCN(c5ccccc5)CC4)o3)o2)cc1`: the Potency entry was “inactive”.

`COc1ccc(CNC(=O)CSc2n[nH]c(N)n2)cc1OC`: the Potency entry was “inactive”.

With `OC(COc1ccccc1)CN1CCN(c2cccc(Cl)c2)CC1` (configuration not stated), the Potency result is “inactive”.

Take `O=C(COC(=O)c1cccc(Cl)c1)NC(=O)NCc1ccccc1`: the Potency entry was “inactive”.

With `Cc1ccc(CSc2nc(-c3ccccc3)c(C#N)c(=O)[nH]2)cc1`, the Potency result is “inactive”.

As to `O=C(CN1CCCCCC1)Nc1ccc(Cl)cc1F`, the Potency entry was “inactive”.

With `CC(Oc1ccc(F)cc1)C(=O)N1CCN(c2ncccn2)CC1` (configuration not stated), the Potency result is “inactive”.

As to `Nc1nc(O)c(CC(=O)O)s1`, the Potency entry was “inactive”.

`O=C(c1cccc(Cl)c1)N1CCN(Cc2ccccc2)CC1`: the Potency entry was “inactive”.

For `CCOc1ccc(S(=O)(=O)NCCC(=O)N2CCCCCCC2)cc1`, the Potency entry is “inactive”.

`CCCCNC1(C#N)CCN(Cc2ccccc2)CC1`: the Potency entry was “inactive”.

Regarding `CC1(C(=O)NS(=O)(=O)c2cccs2)CCN1C(=O)Cc1ccc(-c2ccccc2)cc1` (configuration not stated), the Potency entry is “inactive”.

`Cc1cccc(NC(=O)NC(=S)NC(=O)c2ccccc2)c1`: the Potency was 8.2 µM (active).

For the compound `CCOC(=O)N1CCN(Cc2nc3ccc([N+](=O)[O-])cc3c(=O)n2-c2cccc(OC)c2)CC1`, the Potency result was “inactive”.

On to `CCC(NC(=O)C1CCCC1)c1ccc(C)cc1` (configuration not stated), for which the Potency result is “inactive”.

Consider `O=C(CCC(=O)c1ccccc1)NCc1cccc(C(F)(F)F)c1`, for which the Potency result was “inactive”.

On to `Cc1ccc(-n2nc(C)c(C(=O)O)c2-n2cccc2)cc1`, for which the Potency result was “inactive”.

Consider `COc1ccc(C23NCCN2C(=O)c2ccccc23)cc1` (configuration not stated), for which the Potency entry is “inactive”.

In the case of `Cc1ccc(S(=O)(=O)NC2CCCCCC2)cc1`, the Potency entry was “inactive”.

In the case of `C=CCOc1ccc(/C=C/C(=O)OCC(=O)NC(C)c2ccc(F)cc2)cc1` (configuration not stated), the Potency entry was “inactive”.

As to `COc1cc(/C=N/O)cc(Br)c1OCc1cccc(Cl)c1`, the Potency entry is “inactive”.

As to `O=C(CCc1ccc(O)cc1)NN=Cc1cc(Br)ccc1O`, the Potency is 8.2 µM (active).

Turning to `CS(=O)(=O)Nc1cccc(-c2cn3ccccc3n2)c1`, the Potency entry was “inactive”.

For `Nc1nc(COC(=O)CCC(=O)c2ccc(Cl)cc2)nc(Nc2ccccc2)n1`, the Potency result was “inactive”.

Turning to `N#Cc1cccc(NC(=O)CCC2CCCC2)c1`, the Potency entry is “inactive”.

For the compound `COc1ccccc1CNC(=O)[C@@H]1CCCN1C(=O)[C@@H]1Cc2ccccc2CN1C(=O)OC(C)(C)C`, the Potency is 18.4 µM (active).

As for `Cn1c(N)cc(=O)n(C)c1=S`, the Potency entry is “inactive”.

In the case of `CCC/C=C(\CCC)C(NC(=O)Cc1ccccc1)c1ccc(C(=O)OC)cc1` (configuration not stated), the Potency was 18.4 µM (active).

Turning to `COc1ccccc1NC(=O)CSc1nnc(Cn2nnc(-c3ccccc3)n2)n1-c1ccccc1`, the Potency is 18.4 µM (active).

For the compound `O=C(CN1CCC(NC(=O)C2CC2)CC1)Nc1ccccc1[N+](=O)[O-]`, the Potency result is “inactive”.

As for `COc1cc(Cl)c(NC(=O)C(NS(=O)(=O)c2cccs2)C(C)C)c(OC)c1` (configuration not stated), the Potency result was “inactive”.

With `C=CCn1c(P(C)(=O)O)nc2ccccc21`, the Potency entry is “inactive”.

`CCCNC(=O)c1cnc(-c2ccccc2)nc1-c1ccccc1`: the Potency entry is “inactive”.

In the case of `O=C(c1ccc2c(c1)N(Cc1ccccc1)C(=O)c1ccccc1S2(=O)=O)N1CCC(Cc2ccccc2)CC1`, the Potency was 8.2 µM (active).

Consider `CNC[C@H]1OCc2cnnn2CCCC(=O)N([C@H](C)CO)C[C@@H]1C`, for which the Potency result is “inactive”.

As for `Cc1nnc(NC(=O)/C=C/c2ccco2)s1`, the Potency result is “inactive”.

On to `CCOC(=O)C1CCN(S(=O)(=O)c2cc(F)ccc2OC)CC1`, for which the Potency entry is “inactive”.

Regarding `CC(C)C[C@H]1CNC(=S)N1C[C@H]1CCCN1C[C@H](Cc1ccc(O)cc1)N1C[C@H](Cc2ccc(O)cc2)N(CC2CCCCC2)C1=S`, the Potency is 25.9 µM (active).

In the case of `CCC1C(=O)NCCN1C(=O)c1ccc2nc(Cc3ccc(OC)cc3)oc2c1` (configuration not stated), the Potency entry is “inactive”.

Turning to `COc1ccc(C(O)C(O)(C(=O)OC(C)C)c2ccc(C)cc2)cc1` (configuration not stated), the Potency result was “inactive”.

For the compound `NS(=O)(=O)c1ccc(-c2ccc(/C=C3\SC(=O)NC3=O)o2)cc1`, the Potency entry was “inactive”.

With `CCc1cc(C(=O)Nc2nnc(C3CC3)s2)sc1C`, the Potency entry was “inactive”.

Regarding `Cc1ccc(OCc2cc(C(=O)N(C)CCn3ccnc3C)no2)cc1C`, the Potency entry is “inactive”.

Turning to `Cc1ccc(Oc2nc3ccccc3n3c(C)nnc23)cc1`, the Potency result is “inactive”.

For `N#CCCN(C(=S)Nc1ccc(Cl)c(Cl)c1)C1CCCCC1`, the Potency entry is “inactive”.

With `CCc1nc2ccccc2c(C(=O)OC2CCCCC2=O)c1C` (configuration not stated), the Potency entry was “inactive”.

For the compound `Cc1ccc(NC(=O)c2cnc(SCC(=O)NCC3CCCO3)n(C)c2=O)cc1` (configuration not stated), the Potency is 11.6 µM (active).

With `Cc1cccc(N2CCN(c3ccc(C(N)=O)cc3[N+](=O)[O-])CC2)c1C`, the Potency entry was “inactive”.

With `CCCCC(=O)NCc1ccc(F)cc1`, the Potency result was “inactive”.

For the compound `COc1cc(OC)c2c(-c3cccc(-c4cccc(N)c4)c3)cc(=O)oc2c1`, the Potency is 4.61 µM (active).

For `CSc1ncnc2c1ncn2CCCNCc1cccs1`, the Potency result is “inactive”.

On to `Cc1csc(/N=C/N(C)C)c1C#N`, for which the Potency result was “inactive”.

As for `Cc1ccc(N(NC(=O)C(C)(C)O)C(=O)c2ccccc2)cc1C`, the Potency result is “inactive”.

Regarding `COc1ccc(C(=O)NC(C)Cn2nc(C)cc2C)cc1OC1CCN(C(C)=O)CC1` (configuration not stated), the Potency result was “inactive”.

Regarding `CC1(C(=O)Nc2cccc3cccnc23)CCN1C(=O)CCC1CCCC1` (configuration not stated), the Potency was 16.4 µM (active).

`CC(=O)Nc1cccc(NC(=O)CSc2nccn2Cc2ccc(F)cc2)c1`: the Potency result was “inactive”.

Regarding `CCCn1c(SCC(N)=O)nnc1C(C)C`, the Potency entry was “inactive”.

On to `Cn1nccc1NC(=O)CC(CC(=O)O)c1ccccc1` (configuration not stated), for which the Potency result is “inactive”.

In the case of `CC(C)(C)c1ccc(C(=O)NCc2ccco2)cc1`, the Potency result was “inactive”.

On to `COc1cccc(-c2coc3cc4oc(=O)c(CC(=O)O)c(C)c4cc23)c1`, for which the Potency result is “inactive”.

For `O=C(O)c1cccc(S(=O)(=O)N2CC=C(c3ccccc3)CC2)c1`, the Potency result was “inactive”.

Consider `CCN(CC)CCNCC(=O)Nc1ccc(Oc2ccccc2)cc1`, for which the Potency result is “inactive”.

In the case of `COc1ccc2oc(=N)c(C(=O)Nc3ccc(Br)cc3)cc2c1`, the Potency entry was “inactive”.

As to `CCOC(=O)Cc1cc(=O)[nH]c(/N=C(\N)Nc2ccc(OC)cc2)n1`, the Potency entry is “inactive”.

Take `CCOC(=O)CSc1nc(C)cc2c1C(=O)OC2`: the Potency entry was “inactive”.

Take `O=C(CCS(=O)(=O)c1cc(Br)cc2c1N(C(=O)C1CC1)CC2)Nc1ccc(Br)cc1F`: the Potency entry is “inactive”.

Consider `CCOC(=O)NN1C(=O)c2ccccc2NC1c1ccccc1O` (configuration not stated), for which the Potency is 16.4 µM (active).

Turning to `O=S(=O)(c1ccc(-c2ccno2)s1)N1CCCCC1`, the Potency entry was “inactive”.

On to `O=C(Cc1ccccc1)N1N=C(c2ccncc2)CC1(O)C(F)(F)F` (configuration not stated), for which the Potency result is “inactive”.

With `CCCCN1C(N)=NC[C@@H]1Cc1ccccc1`, the Potency is 7.31 µM (active).

Turning to `Cc1ccc(CNC(=O)CCNS(=O)(=O)c2ccc3c(c2)oc(=O)n3C)cc1`, the Potency result was “inactive”.

In the case of `O=C(NNC(=S)NC1CCCCC1)c1ccccc1Cl`, the Potency entry was “inactive”.

As for `CCNC(=S)Nc1ccc(OC(F)(F)F)cc1`, the Potency entry was “inactive”.

Take `O=C(NCc1ccc2c(c1)CCN2C(=O)c1ccccc1)Nc1cc(F)ccc1F`: the Potency was 16.4 µM (active).

Consider `O=C(Nc1nnc(-c2ccc(F)cc2)s1)c1c(F)cccc1Cl`, for which the Potency result is “inactive”.

Take `CC(C)CC(=O)N1CCN(Cc2cccc(Cl)c2)CC1`: the Potency result was “inactive”.

On to `CCCC(=O)Nc1nc2ccc(NC(=O)c3cccnc3)cc2s1`, for which the Potency was 9.2 µM (active).

For the compound `CC(=O)c1ccc(OC(=O)N2CCOCC2)cc1`, the Potency result was “inactive”.

Consider `COc1ccc(C(=O)C2CCCN(C(=O)c3cnsn3)C2)c(C)c1` (configuration not stated), for which the Potency entry was “inactive”.
